In test [1] the target is human Protein Tyrosine Phosphatase Non-receptor Type 1 (PTPN1), PTPN1 (gene 5770) (UniProt P18031). Nature of the test: NVS_ENZ_hPTPN1: NovaScreen (NVS) Enzymatic Assay for human Protein Tyrosine Phosphatase Non-receptor Type 1 (PTPN1) (AID 2283201). The method, boiled down:
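Cell-free fluorogenic-substrate activity assay on recombinant enzyme, read 1.33 h after dosing by fluorescence and electrophoretic mobility shift; loss of signal vs DMSO baseline. Primary screen in duplicate at 25 uM, hits then run in concentration-response up to 50 uM.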

Test [2] concerns the target human Phosphodiesterase 4A1 (PDE4A1), PDE4A (gene 5141) (UniProt P27815). Nature of the test: NVS_ENZ_hPDE4A1: NovaScreen (NVS) Enzymatic Assay for human Phosphodiesterase 4A1 (PDE4A1) (AID 2283191). In a few lines: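 Cell-free recombinant human PDE4A1 with fluorescent substrate; product separated by electrophoretic mobility shift, 1 h. Screened at 25 uM, then up to 50 uM in concentration-response; loss of signal fitted against DMSO.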

Test [3] has as its target human Phosphodiesterase 10 (PDE10), PDE10A (gene 10846) (UniProt Q9Y233). Nature of the test: NVS_ENZ_hPDE10: NovaScreen (NVS) Enzymatic Assay for human Phosphodiesterase 10 (PDE10) (AID 2283195). In a few lines: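 PDE10A, cell-free; 1 h incubation; fluorescence intensity + electrophoretic mobility shift separating substrate/product; DMSO = baseline; 25 uM duplicate primary, CRC up to 50 uM.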

Test [4] has as its target cAMP-dependent protein kinase catalytic subunit alpha (Homo sapiens) (UniProt P17612). Nature of the test: NVS_ENZ_hPKA: NovaScreen (NVS) Enzymatic Assay for human Protein Kinase A (PKA) (AID 2283192). In a few lines: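 Recombinant human PKA with specific fluorescent substrate, product separated by electrophoretic mobility shift, read 1 h after dosing. Primary screen at 25 uM in duplicate; actives then run in concentration-response up to 50 uM, activity relative to DMSO.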

Test [5] concerns the target human Protein Phosphatase, Mg2+/Mn2+ Dependent 1A (PPM1A), PPM1A (gene 5494) (UniProt P35813). Nature of the test: NVS_ENZ_hPPM1A: NovaScreen (NVS) Enzymatic Assay for human Protein Phosphatase, Mg2+/Mn2+ Dependent 1A (PPM1A) (AID 2283198). In a few lines: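 Cell-free recombinant PPM1A phosphatase assay with fluorescent substrate, read 1 h after dosing by electrophoretic mobility shift. Chemicals screened in duplicate at 25 uM, then in concentration-response up to 50 uM; loss of activity versus DMSO.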

Test [6] deals with Serine/threonine-protein phosphatase PP1-alpha catalytic subunit (Homo sapiens) (UniProt P62136). Nature of the test: NVS_ENZ_hPPP1CA: NovaScreen (NVS) Enzymatic Assay for human Protein Phosphatase 1 Aatalytic subunit Alpha (PPP1CA) (AID 2283200). In a few lines: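 Recombinant enzyme activity read by fluorescence with electrophoretic mobility shift separating substrate from product, 1.33 h after dosing; loss of signal vs DMSO baseline. Primary screen in duplicate at 25 uM; actives retested in concentration-response up to 50 uM.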

Test [7] has as its target Tyrosine-protein phosphatase non-receptor type 11 (Homo sapiens) (UniProt Q06124). Nature of the test: NVS_ENZ_hPTPN11: NovaScreen (NVS) Enzymatic Assay for human Protein Tyrosine Phosphatase Non-receptor Type 11 (PTPN11) (AID 2283202). In a few lines:
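Recombinant human PTPN11 activity on a fluorescent substrate, with substrate/product separated by electrophoretic mobility shift; read 0.5 h after dosing, loss of signal vs DMSO. Duplicate 25 uM screen, then concentration-response up to 50 uM.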

Test [8] has as its target human Phosphoinositide 3-kinase alpha (PI3Ka), PIK3CA (gene 5290) (UniProt P42336). As to the kind of experiment: NVS_ENZ_hPI3Ka: NovaScreen (NVS) Enzymatic Assay for human Phosphoinositide 3-kinase alpha (PI3Ka) (AID 2283196). In a few lines: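 Chemicals were first screened at 25 uM in duplicate, then hits were run as concentration series up to 50 uM. Enzyme activity was measured by fluorescence after mobility-shift separation, with loss of signal relative to DMSO taken as activity.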

For test [9], the target named is human Mitogen- and Stress-activated Protein Kinase-1 (Msk1), RPS6KA5 (gene 9252) (UniProt O75582). As to the kind of experiment: NVS_ENZ_hMsk1: NovaScreen (NVS) Enzymatic Assay for human Mitogen- and Stress-activated Protein Kinase-1 (Msk1) (AID 2283187). The method, boiled down: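 Recombinant kinase with fluorescent substrate; product separated by electrophoretic mobility shift, read 1 h after dosing. Screened in duplicate at 25 uM; hits (e.g. ≥30% inhibition) tested in concentration–response up to 50 uM. DMSO baseline.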

Test [10] concerns the target human Matrix Metalloproteinase-9 (MMP9), MMP9 (gene 4318) (UniProt P14780). Nature of the test: NVS_ENZ_hMMP9: NovaScreen (NVS) Enzymatic Assay for human Matrix Metalloproteinase-9 (MMP9) (AID 2283190).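 Note: cell-free recombinant MMP9 protease activity read by fluorescent substrate signal; active means inhibition seen as loss of fluorescence signal versus DMSO.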 The method, boiled down:
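Inhibition was scored as loss of fluorescence signal against DMSO controls. The recombinant protease was exposed to chemicals for 1 hour before reading; initial testing used 25 uM in duplicate.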

In PubChem BioAssay (EPA / NIEHS) one finds outcome and AC50 data, which are given here for 16 compounds.

Inconclusive results are not listed. Activity calls are given as the source filed them. Rule for the calls: active = hit-call score of the fitted dose curve at least 0.9, where 1 is the maximum; inconclusive = response in the unintended direction; inactive = score below 0.9.

Tyrosine-protein phosphatase non-receptor type 11 (Homo sapiens), sequence (Q06124 whole entry, looked up): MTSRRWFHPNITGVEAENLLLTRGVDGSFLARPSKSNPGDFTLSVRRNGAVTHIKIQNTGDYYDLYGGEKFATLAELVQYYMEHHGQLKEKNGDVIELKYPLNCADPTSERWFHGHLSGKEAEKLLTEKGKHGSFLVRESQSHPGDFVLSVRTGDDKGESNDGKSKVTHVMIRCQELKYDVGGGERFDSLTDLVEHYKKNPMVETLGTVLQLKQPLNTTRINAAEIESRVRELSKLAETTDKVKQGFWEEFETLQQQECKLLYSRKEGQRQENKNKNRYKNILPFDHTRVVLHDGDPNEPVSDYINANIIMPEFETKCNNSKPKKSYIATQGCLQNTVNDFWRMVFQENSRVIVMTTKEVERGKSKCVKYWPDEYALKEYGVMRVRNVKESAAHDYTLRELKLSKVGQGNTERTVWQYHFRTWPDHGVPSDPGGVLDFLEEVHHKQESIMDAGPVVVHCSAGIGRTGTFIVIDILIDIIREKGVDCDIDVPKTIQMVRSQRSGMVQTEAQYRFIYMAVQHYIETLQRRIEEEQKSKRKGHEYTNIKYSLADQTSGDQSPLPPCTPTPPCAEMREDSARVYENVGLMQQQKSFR
Serine/threonine-protein phosphatase PP1-alpha catalytic subunit (Homo sapiens), sequence (P62136 whole entry, looked up): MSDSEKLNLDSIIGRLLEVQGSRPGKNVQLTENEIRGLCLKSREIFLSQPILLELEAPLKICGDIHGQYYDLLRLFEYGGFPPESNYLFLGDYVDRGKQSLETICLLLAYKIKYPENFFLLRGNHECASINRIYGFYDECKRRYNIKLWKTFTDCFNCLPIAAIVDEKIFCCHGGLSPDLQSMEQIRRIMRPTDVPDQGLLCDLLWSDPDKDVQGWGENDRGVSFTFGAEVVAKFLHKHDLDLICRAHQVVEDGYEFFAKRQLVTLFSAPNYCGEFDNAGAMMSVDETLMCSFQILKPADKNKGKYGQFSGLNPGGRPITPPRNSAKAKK
human Matrix Metalloproteinase-9 (MMP9), MMP9 (gene 4318), sequence (P14780 whole entry, looked up): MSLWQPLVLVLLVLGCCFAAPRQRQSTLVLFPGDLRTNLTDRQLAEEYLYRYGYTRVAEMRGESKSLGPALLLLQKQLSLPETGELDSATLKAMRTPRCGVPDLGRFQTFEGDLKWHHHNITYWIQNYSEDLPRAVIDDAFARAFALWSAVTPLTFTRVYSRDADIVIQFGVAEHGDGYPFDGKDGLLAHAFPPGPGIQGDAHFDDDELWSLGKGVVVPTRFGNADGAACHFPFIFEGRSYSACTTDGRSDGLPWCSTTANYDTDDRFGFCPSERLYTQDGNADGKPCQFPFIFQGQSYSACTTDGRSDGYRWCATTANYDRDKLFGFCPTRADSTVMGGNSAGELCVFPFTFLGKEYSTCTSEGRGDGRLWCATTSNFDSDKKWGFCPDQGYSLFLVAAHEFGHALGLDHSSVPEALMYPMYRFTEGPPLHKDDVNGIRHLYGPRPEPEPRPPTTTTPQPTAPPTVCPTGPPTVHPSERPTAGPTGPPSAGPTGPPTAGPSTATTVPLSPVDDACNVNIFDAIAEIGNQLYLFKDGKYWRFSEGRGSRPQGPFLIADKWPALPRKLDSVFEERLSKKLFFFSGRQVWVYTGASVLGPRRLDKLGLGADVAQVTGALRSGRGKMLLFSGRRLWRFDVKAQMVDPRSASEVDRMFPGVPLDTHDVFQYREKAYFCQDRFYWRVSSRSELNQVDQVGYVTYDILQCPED
human Phosphodiesterase 10 (PDE10), PDE10A (gene 10846), sequence (Q9Y233 whole entry, looked up): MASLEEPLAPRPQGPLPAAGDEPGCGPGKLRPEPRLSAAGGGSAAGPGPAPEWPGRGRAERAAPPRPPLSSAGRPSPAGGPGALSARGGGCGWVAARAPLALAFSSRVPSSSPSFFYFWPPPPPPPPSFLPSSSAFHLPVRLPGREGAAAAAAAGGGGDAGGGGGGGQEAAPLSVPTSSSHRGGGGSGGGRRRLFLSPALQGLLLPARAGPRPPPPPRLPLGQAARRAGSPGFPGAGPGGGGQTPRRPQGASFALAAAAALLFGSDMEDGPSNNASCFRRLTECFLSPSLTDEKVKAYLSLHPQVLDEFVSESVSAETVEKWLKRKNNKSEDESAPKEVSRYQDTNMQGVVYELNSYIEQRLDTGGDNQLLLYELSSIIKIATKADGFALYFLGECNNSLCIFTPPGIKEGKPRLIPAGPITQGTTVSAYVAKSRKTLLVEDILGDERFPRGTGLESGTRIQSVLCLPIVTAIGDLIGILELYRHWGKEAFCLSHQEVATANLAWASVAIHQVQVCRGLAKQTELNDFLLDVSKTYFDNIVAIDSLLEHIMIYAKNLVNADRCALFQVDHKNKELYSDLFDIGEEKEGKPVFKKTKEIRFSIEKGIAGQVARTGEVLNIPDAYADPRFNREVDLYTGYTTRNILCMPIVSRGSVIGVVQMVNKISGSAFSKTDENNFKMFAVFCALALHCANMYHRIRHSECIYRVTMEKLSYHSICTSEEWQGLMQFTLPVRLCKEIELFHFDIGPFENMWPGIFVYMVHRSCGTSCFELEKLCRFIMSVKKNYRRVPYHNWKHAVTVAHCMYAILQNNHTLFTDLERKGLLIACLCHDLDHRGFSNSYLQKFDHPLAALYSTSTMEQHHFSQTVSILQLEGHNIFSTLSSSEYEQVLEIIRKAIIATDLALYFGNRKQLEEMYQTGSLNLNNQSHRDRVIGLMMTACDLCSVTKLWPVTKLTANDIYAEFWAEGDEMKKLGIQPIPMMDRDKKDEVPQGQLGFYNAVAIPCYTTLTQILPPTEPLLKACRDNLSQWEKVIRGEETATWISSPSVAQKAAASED
human Phosphodiesterase 4A1 (PDE4A1), PDE4A (gene 5141), sequence (P27815 whole entry, looked up): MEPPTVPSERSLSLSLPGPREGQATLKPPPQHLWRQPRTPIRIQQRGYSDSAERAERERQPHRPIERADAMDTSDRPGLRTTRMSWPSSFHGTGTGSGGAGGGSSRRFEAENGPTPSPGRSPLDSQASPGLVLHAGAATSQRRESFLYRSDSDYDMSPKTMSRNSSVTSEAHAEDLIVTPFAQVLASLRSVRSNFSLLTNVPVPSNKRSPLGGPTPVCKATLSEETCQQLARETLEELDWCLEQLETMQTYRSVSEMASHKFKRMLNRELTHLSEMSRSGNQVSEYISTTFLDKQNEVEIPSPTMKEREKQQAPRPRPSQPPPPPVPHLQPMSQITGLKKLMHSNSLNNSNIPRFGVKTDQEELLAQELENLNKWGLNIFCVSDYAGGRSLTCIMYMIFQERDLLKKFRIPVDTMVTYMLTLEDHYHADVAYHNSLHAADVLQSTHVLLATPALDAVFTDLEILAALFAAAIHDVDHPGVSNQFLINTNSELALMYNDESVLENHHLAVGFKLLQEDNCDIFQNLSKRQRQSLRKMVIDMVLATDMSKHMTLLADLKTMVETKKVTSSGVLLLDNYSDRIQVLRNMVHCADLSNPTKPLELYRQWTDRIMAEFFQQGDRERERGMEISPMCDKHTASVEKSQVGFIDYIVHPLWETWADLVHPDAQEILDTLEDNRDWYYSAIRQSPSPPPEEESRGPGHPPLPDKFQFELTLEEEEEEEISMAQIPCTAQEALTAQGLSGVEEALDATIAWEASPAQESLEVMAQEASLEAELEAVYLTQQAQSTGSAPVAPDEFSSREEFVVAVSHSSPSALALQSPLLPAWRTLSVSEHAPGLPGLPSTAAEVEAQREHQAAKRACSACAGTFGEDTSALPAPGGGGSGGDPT
human Phosphoinositide 3-kinase alpha (PI3Ka), PIK3CA (gene 5290), sequence (P42336 whole entry, looked up): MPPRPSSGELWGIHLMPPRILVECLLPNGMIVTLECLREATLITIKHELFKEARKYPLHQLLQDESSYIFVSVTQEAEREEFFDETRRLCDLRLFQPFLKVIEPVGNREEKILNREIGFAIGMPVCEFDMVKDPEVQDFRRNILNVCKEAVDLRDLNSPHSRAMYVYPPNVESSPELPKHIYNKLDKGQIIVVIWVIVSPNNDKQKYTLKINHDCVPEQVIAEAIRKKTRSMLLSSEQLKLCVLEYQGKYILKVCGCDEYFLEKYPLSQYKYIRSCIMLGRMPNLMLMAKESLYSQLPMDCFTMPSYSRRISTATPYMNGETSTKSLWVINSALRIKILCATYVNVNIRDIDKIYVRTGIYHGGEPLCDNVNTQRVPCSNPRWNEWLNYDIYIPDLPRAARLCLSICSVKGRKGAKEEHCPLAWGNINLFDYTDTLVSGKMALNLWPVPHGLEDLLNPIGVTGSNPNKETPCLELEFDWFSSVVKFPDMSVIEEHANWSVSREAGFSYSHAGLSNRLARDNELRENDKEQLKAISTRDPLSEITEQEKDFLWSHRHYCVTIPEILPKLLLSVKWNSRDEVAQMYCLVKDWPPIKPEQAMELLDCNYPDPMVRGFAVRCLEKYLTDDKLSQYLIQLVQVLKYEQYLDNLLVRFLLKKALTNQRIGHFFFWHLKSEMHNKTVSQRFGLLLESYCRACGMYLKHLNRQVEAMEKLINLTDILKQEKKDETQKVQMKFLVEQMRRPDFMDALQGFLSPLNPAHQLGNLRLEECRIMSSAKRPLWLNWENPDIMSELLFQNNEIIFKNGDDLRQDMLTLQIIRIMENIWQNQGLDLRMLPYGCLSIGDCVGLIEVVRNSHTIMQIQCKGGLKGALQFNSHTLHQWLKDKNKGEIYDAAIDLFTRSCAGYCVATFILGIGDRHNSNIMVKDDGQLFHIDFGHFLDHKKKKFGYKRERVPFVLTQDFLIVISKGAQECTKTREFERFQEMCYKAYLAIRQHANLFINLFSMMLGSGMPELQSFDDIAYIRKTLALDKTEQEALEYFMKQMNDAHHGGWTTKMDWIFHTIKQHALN
human Protein Tyrosine Phosphatase Non-receptor Type 1 (PTPN1), PTPN1 (gene 5770), sequence (P18031 whole entry, looked up): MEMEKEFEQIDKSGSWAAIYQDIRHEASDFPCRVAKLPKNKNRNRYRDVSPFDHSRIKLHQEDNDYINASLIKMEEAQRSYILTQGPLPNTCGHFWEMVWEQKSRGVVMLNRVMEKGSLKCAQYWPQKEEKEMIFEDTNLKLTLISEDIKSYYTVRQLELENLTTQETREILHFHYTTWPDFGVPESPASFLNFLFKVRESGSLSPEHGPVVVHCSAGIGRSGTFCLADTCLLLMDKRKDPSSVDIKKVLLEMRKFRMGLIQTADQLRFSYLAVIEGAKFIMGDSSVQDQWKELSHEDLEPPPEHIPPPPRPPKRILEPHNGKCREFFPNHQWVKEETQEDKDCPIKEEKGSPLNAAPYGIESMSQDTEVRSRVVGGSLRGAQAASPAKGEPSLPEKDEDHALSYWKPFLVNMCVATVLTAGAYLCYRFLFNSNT

Turning to `C1CCC(SSC2CCCCC2)CC1`, the call in test [1] was inactive.
As to `CC(=O)Oc1ccccc1C(=O)O`, the result in test [2] was inactive.
As to `NCC1(Cc2noc(=O)[nH]2)CCCCC1`, the result in test [3] was inactive.
On to `O=C(OCCCCCOC(=O)c1ccccc1)c1ccccc1`, for which the compound was classed as inactive in test [4], in test [5] and in test [6].
Broadly, the AC50 is the concentration giving half of the maximal activity seen. Take `COc1cc(-c2nc(NC(=O)c3cc4cc(C)cc(C)c4n3CC(=O)O)sc2CCC2CCCCC2)c(OC)cc1Cl`: the AC50 in test [6] is 1.42 µM (active).
`CNCc1cc(F)ccc1Oc1ccc(Cl)c(Cl)c1`: the call in [2] and in [3] was inactive.
`Cc1ccc2ncccc2c1`: the outcome in test [7] was inactive.
On to `CC(C)(C)c1cc(O)c(C(C)(C)C)cc1O`, for which the result in test [5] was inactive.
Consider `CC1(C)NC(=O)NC1=O`, for which the compound was classed as inactive in [6].
Take `CCOC(=O)C(C)(C)Oc1ccc(Cl)cc1`: the compound was called inactive in [3], in test [8], in [1] and in test [7].
As to `NCCO`, the compound was called inactive in test [9], in test [10], in [4] and in test [7].
For `Nc1ccc2c(c1)C(=O)c1ccccc1C2=O`, the result in test [6] was inactive.
Regarding `CC(C)c1ccc(C(=O)N=C(N)N)cc1S(C)(=O)=O`, the compound was classed as inactive in test [8].
`O=C(N[C@@H](Cc1ccccc1)[C@@H](O)C(=O)N1C[C@@H](O)[C@@H](O)C1)c1cc2cc(Cl)ccc2[nH]1`: the compound was called inactive in [10] and in [2].
For `Cc1c(C(=O)O)c(O)cc2c1C(=O)c1c(O)c([C@@H]3O[C@H](CO)[C@@H](O)[C@H](O)[C@H]3O)c(O)c(O)c1C2=O`, the AC50 in test [10] was 4.45 µM (active). Besides, the compound was called inactive in test [2].
With `CCCc1cc(=O)[nH]c(=S)[nH]1`, the AC50 in [10] was 8.66 µM (active).
